What all share (assay): DAPPL (digital affinity profiling via proximity ligation, sequencing); 10 mM Tris-HCl pH 7.5, 50 mM NaCl, 1 mM DTT, 4% glycerol, room temperature, 30 min; GST-TFs on glutathione beads, 16-mer random dsDNA library, 0.1% formaldehyde crosslink after washing; high values mean tight binding
Assay [1] has as its target T1, FEV (Homo sapiens, UniProt Q99581 1-238).
T1 sequence: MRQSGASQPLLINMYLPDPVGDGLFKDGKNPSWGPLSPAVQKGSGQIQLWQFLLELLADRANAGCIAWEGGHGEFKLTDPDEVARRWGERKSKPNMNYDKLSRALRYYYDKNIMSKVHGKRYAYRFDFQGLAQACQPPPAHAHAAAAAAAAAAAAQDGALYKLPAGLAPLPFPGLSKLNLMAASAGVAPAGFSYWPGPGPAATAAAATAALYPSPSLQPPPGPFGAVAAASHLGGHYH
Conditions: protein: recombinant; tags: N-terminal GST; dsDNA, one strand shown. The method, boiled down:
(§1)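 In yeast, human transcription factors were expressed with a GST fusion, then pulled down on glutathione beads and given DNA barcodes. Pooled with a tag-only sample, they were exposed to 200 nmole of a 16-mer random double-stranded DNA library (Tris/NaCl/DTT/glycerol buffer, room temperature, 30 min), washed, crosslinked with 0.1% formaldehyde, proximity-ligated using BsaI/T4 ligase for 1 h at 37 °C, PCR-amplified and read on an Illumina NextSeq500. Each hexamer's frequency of reads for a factor, divided by the matching frequency for the tag-only sample, gives the binding signal.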

Assay [2] has as its target ETV5 (Homo sapiens, UniProt P41161 1-510). The note with it: protein: recombinant; tags: N-terminal GST; dsDNA, one strand shown. The method, boiled down:
as §1

Assay [3] concerns the target HSF1 (Homo sapiens, UniProt Q00613 1-529). Conditions: protein: recombinant; tags: N-terminal GST; chain copies: 3; dsDNA, one strand shown. The method, boiled down:
as §1

In assay [4] the target is T2, SPIC (Homo sapiens, UniProt Q8N5J4 1-248).
T2 sequence: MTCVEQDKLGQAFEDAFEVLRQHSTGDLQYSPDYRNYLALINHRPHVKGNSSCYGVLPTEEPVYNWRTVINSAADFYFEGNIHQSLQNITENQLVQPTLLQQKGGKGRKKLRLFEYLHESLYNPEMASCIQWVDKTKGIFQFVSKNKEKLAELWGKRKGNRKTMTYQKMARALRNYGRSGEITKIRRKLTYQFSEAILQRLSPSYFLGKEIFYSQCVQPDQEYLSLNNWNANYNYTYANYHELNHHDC
Conditions: protein: recombinant; tags: N-terminal GST; dsDNA, one strand shown. The method, boiled down:
as §1

For assay [5], the target named is ELF4 (Homo sapiens, UniProt Q99607 1-663). The note with it: protein: recombinant; tags: N-terminal GST; dsDNA, one strand shown. An outline of the steps: as §1
The target in assay [6] is T3, ELK4 (Homo sapiens, UniProt P28324-2 1-405).
T3 sequence: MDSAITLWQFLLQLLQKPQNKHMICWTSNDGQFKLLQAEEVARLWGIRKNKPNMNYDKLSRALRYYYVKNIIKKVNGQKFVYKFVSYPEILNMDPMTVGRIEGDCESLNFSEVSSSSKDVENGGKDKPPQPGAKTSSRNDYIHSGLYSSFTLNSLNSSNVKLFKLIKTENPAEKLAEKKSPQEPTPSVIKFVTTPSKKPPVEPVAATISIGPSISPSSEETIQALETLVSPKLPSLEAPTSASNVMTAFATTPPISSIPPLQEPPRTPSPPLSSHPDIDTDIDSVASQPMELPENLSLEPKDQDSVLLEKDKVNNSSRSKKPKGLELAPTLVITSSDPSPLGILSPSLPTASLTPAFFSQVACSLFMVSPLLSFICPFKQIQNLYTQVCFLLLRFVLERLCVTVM
Conditions: protein: recombinant; tags: N-terminal GST; dsDNA, one strand shown. An outline of the steps:
as §1

Assay [7] concerns the target T4, ETV2 (Homo sapiens, UniProt O00321 1-342).
T4 sequence: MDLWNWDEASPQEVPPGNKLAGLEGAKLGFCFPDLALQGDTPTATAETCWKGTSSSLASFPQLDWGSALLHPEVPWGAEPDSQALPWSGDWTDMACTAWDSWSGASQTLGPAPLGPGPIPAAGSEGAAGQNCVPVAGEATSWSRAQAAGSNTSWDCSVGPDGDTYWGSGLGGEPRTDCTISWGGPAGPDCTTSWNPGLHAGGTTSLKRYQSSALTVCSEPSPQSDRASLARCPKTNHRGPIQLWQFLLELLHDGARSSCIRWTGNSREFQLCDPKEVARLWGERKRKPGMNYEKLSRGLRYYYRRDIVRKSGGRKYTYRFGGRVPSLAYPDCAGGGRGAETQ
Conditions: protein: recombinant; tags: N-terminal GST; dsDNA, one strand shown. An outline of the steps:
as §1

For assay [8], the target named is T5, ELF3 (Homo sapiens, UniProt P78545 1-371).
T5 sequence: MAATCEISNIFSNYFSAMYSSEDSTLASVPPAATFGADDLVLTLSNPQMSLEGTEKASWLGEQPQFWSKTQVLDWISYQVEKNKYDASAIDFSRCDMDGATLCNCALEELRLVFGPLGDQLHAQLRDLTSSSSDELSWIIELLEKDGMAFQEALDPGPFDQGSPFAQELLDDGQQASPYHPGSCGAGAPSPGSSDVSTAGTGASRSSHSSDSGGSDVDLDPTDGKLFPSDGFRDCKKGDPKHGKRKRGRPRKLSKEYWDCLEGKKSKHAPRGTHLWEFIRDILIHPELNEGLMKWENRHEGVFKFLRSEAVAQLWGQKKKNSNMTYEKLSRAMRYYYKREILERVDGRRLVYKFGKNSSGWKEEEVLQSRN
Conditions: protein: recombinant; tags: N-terminal GST; dsDNA, one strand shown. An outline of the steps: as §1

The target of assay [9] is CRX (Homo sapiens, UniProt O43186 1-299). The note with it: protein: recombinant; tags: N-terminal GST; dsDNA, one strand shown. The method, boiled down: as §1
Assay [10] deals with ETV1 (Homo sapiens, UniProt P50549 1-477). The note with it: protein: recombinant; tags: N-terminal GST; dsDNA, one strand shown. The method, boiled down:
as §1

This passage reports binding signal results from publication PMC7862700, “An all-to-all approach to the identification of sequence-specific readers for epigenetic DNA modifications on cytosine”.

ELF4, sequence (Q99607 whole entry): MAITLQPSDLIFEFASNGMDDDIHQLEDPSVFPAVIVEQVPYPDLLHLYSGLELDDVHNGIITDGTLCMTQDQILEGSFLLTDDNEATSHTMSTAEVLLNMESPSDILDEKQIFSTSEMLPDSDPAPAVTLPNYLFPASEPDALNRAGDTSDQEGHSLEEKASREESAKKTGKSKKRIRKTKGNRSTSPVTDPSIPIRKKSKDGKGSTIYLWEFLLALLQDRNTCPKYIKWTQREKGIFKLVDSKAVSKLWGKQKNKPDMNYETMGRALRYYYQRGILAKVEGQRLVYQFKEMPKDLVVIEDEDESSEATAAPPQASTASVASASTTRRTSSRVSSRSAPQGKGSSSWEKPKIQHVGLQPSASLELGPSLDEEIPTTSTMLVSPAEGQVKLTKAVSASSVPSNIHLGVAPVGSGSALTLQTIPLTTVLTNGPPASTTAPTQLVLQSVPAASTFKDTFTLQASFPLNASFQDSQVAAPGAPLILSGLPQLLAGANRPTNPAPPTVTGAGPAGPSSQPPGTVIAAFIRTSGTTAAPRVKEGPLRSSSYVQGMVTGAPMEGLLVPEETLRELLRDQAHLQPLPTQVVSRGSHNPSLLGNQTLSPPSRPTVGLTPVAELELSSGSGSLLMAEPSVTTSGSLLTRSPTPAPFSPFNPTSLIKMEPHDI
ETV5, sequence (P41161 whole entry): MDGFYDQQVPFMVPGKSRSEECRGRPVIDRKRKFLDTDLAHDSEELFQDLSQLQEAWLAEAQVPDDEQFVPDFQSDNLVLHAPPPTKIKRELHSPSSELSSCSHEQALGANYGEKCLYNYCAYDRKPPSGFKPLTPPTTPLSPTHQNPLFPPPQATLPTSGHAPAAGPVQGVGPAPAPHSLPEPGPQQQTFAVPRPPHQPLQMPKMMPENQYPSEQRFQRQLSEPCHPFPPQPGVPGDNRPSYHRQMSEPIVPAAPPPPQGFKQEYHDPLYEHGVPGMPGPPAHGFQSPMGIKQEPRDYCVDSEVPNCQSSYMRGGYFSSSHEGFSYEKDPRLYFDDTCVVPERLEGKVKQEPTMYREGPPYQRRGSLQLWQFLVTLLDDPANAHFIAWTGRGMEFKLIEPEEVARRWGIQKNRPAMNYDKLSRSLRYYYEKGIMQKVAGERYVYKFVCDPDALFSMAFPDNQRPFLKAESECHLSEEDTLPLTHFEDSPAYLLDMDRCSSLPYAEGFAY
HSF1, sequence (Q00613 whole entry): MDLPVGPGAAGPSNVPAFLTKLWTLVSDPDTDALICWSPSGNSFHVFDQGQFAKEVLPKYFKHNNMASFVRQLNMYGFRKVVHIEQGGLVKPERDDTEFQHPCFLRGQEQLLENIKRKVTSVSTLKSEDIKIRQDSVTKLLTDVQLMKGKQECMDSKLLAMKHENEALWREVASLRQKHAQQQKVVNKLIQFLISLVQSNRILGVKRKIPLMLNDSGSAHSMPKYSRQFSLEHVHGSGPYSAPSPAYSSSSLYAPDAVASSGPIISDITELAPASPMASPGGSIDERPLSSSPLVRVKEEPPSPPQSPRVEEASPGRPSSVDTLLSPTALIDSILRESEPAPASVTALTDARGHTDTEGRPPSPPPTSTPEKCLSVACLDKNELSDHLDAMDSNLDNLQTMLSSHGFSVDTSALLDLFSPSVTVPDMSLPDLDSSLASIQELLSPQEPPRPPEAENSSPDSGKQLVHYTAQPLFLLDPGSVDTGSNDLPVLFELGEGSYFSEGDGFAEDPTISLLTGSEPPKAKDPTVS
CRX, sequence (O43186 whole entry): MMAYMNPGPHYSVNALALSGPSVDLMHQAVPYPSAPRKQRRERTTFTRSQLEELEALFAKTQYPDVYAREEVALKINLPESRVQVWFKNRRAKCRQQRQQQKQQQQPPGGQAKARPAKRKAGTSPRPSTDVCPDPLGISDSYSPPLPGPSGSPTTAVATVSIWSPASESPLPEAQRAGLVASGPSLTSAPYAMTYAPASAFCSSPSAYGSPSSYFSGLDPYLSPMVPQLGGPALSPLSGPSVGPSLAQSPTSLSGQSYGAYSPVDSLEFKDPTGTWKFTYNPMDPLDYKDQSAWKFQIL
ETV1, sequence (P50549 whole entry): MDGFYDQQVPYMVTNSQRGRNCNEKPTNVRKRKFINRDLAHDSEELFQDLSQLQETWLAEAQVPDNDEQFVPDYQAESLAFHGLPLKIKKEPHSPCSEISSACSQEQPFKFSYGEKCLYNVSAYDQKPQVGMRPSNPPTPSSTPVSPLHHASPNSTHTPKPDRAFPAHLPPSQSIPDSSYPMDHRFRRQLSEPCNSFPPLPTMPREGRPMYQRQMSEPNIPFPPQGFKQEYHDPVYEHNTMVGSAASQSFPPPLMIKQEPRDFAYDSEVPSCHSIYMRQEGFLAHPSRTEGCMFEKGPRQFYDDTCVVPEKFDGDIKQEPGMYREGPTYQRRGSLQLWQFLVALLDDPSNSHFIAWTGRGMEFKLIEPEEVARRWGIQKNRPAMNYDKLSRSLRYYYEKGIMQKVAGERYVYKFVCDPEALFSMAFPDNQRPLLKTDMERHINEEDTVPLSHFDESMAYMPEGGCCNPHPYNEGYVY

TCGTTC: the binding signal was 1.23 fold enrichment (6-mer frequency, TF over GST control) in assay [1]; 1.29 fold enrichment (6-mer frequency, TF over GST control) in assay [2]; 1.39 fold enrichment (6-mer frequency, TF over GST control) in assay [3]; 1.23 fold enrichment (6-mer frequency, TF over GST control) in assay [4]; 1.31 fold enrichment (6-mer frequency, TF over GST control) in assay [5]; 1.39 fold enrichment (6-mer frequency, TF over GST control) in assay [6]. In addition, the binding signal was 1.37 fold enrichment (6-mer frequency, TF over GST control) in [7]; 1.15 fold enrichment (6-mer frequency, TF over GST control) in assay [8]; 1.04 fold enrichment (6-mer frequency, TF over GST control) in assay [9]; 1.2 fold enrichment (6-mer frequency, TF over GST control) in assay [10].
In the case of TGCATT, the binding signal in assay [1] is 1.38 fold enrichment (6-mer frequency, TF over GST control); in assay [2] it was 1.3 fold enrichment (6-mer frequency, TF over GST control); in assay [3] it was 1.24 fold enrichment (6-mer frequency, TF over GST control); in assay [4] it was 1.44 fold enrichment (6-mer frequency, TF over GST control); in assay [5], 1.36 fold enrichment (6-mer frequency, TF over GST control); in assay [6], 1.38 fold enrichment (6-mer frequency, TF over GST control). For the same sequence, the binding signal is 1.39 fold enrichment (6-mer frequency, TF over GST control) in assay [7]; 1.49 fold enrichment (6-mer frequency, TF over GST control) in assay [8]; 1.32 fold enrichment (6-mer frequency, TF over GST control) in assay [9]; 1.32 fold enrichment (6-mer frequency, TF over GST control) in [10].
For the sequence GATCCC, the binding signal is 1.18 fold enrichment (6-mer frequency, TF over GST control) in assay [1]; 1.13 fold enrichment (6-mer frequency, TF over GST control) in assay [2]; 1.22 fold enrichment (6-mer frequency, TF over GST control) in assay [3]; 1.22 fold enrichment (6-mer frequency, TF over GST control) in [4]; 1.26 fold enrichment (6-mer frequency, TF over GST control) in assay [5]; 1.2 fold enrichment (6-mer frequency, TF over GST control) in assay [6]. For the same sequence, the binding signal in assay [7] was 1.23 fold enrichment (6-mer frequency, TF over GST control); in [8], 1.18 fold enrichment (6-mer frequency, TF over GST control); in assay [9], 1.32 fold enrichment (6-mer frequency, TF over GST control); in [10] it was 1.22 fold enrichment (6-mer frequency, TF over GST control).
On to TTTTTT, for which the binding signal was 1.17 fold enrichment (6-mer frequency, TF over GST control) in [1]; 1.23 fold enrichment (6-mer frequency, TF over GST control) in assay [2]; 1.23 fold enrichment (6-mer frequency, TF over GST control) in assay [3]; 1.3 fold enrichment (6-mer frequency, TF over GST control) in [4]; 1.19 fold enrichment (6-mer frequency, TF over GST control) in assay [5]; 1.17 fold enrichment (6-mer frequency, TF over GST control) in assay [6]. For the same sequence, the binding signal in assay [7] is 1.4 fold enrichment (6-mer frequency, TF over GST control); in assay [8], 1.33 fold enrichment (6-mer frequency, TF over GST control); in assay [9], 1.24 fold enrichment (6-mer frequency, TF over GST control); in assay [10] it was 1.36 fold enrichment (6-mer frequency, TF over GST control).
For CTACAA, the binding signal in [1] was 1.14 fold enrichment (6-mer frequency, TF over GST control); in assay [2], 1.21 fold enrichment (6-mer frequency, TF over GST control); in assay [3], 1.16 fold enrichment (6-mer frequency, TF over GST control); in assay [4], 1.2 fold enrichment (6-mer frequency, TF over GST control); in assay [5] it was 1.18 fold enrichment (6-mer frequency, TF over GST control); in assay [6] it was 1.21 fold enrichment (6-mer frequency, TF over GST control). In addition, the binding signal in [7] was 1.18 fold enrichment (6-mer frequency, TF over GST control); in [8], 1.03 fold enrichment (6-mer frequency, TF over GST control); in [9], 1.04 fold enrichment (6-mer frequency, TF over GST control); in assay [10], 1.13 fold enrichment (6-mer frequency, TF over GST control).
For the sequence TTACCG, the binding signal is 1.26 fold enrichment (6-mer frequency, TF over GST control) in [1]; 1.23 fold enrichment (6-mer frequency, TF over GST control) in [2]; 1.25 fold enrichment (6-mer frequency, TF over GST control) in assay [3]; 1.16 fold enrichment (6-mer frequency, TF over GST control) in [4]; 1.13 fold enrichment (6-mer frequency, TF over GST control) in assay [5]; 1.16 fold enrichment (6-mer frequency, TF over GST control) in assay [6]. Besides, the binding signal is 1.12 fold enrichment (6-mer frequency, TF over GST control) in [7]; 1.2 fold enrichment (6-mer frequency, TF over GST control) in assay [8]; 1.74 fold enrichment (6-mer frequency, TF over GST control) in assay [9]; 1.14 fold enrichment (6-mer frequency, TF over GST control) in assay [10].
As to CCCTCC, the binding signal in assay [1] is 1.51 fold enrichment (6-mer frequency, TF over GST control); in [2] it was 1.48 fold enrichment (6-mer frequency, TF over GST control); in [3], 1.22 fold enrichment (6-mer frequency, TF over GST control); in assay [4], 1.73 fold enrichment (6-mer frequency, TF over GST control); in assay [5] it was 1.58 fold enrichment (6-mer frequency, TF over GST control); in [6], 1.38 fold enrichment (6-mer frequency, TF over GST control). Further, the binding signal in assay [7] was 1.32 fold enrichment (6-mer frequency, TF over GST control); in assay [8] it was 1.27 fold enrichment (6-mer frequency, TF over GST control); in [9], 1.19 fold enrichment (6-mer frequency, TF over GST control); in [10], 1.45 fold enrichment (6-mer frequency, TF over GST control).
